Legend:
[1] = tested on: Staphylococcus aureus MW2 delta-mecA (mecA-); test: normalized GFP fluorescence (growth of mecA- strain) (fraction of control range); higher = more growth of mecA- strain; details: compound concentration: 150 uM; cefoxitin: subinhibitory; fluorescent label: GFP
Summary of the method: (§1)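 Pre-induced S. aureus MW2 mecA+ (DsRed) and ΔmecA (GFP) cells were mixed 1:1 in LB with a daily-set subinhibitory cefoxitin dose. They were dispensed at 5 µL/well onto 150 μM compound (1.5% DMSO) in 1536-well plates, single replicate. Growth was 20 h at 37 °C, 90% humidity, unshaken, and DsRed (540/590) and GFP (485/520) were then read. Each channel was scaled per plate between the medians of the single-strain controls. Plates with high No Treatment ratios and rows with DsRed/GFP >10 were excluded.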

[2] = tested on: Staphylococcus aureus MW2 (mecA+); test: normalized DsRed fluorescence (growth of mecA+ strain) (fraction of control range); higher = more growth of mecA+ strain; details: compound concentration: 150 uM; cefoxitin: subinhibitory; fluorescent label: DsRed
Summary of the method: as §1

Row | SMILES | normalized GFP fluorescence [1] | normalized DsRed fluorescence [2]
1 | CC#C[C@]1(O)CC[C@H]2[C@@H]3CCC4=CC(=O)CCC4=C3[C@@H](c3ccc(N(C)C)cc3)C[C@@]21C | 0.622 | 0.695
2 | CCc1cn([C@H]2C[C@H](O)[C@@H](CO)O2)c(=O)[nH]c1=O | 0.343 | 0.714
3 | CC(=O)Nc1cccc(-n2c(=O)n(C3CC3)c(=O)c3c(Nc4ccc(I)cc4F)n(C)c(=O)c(C)c32)c1 | 0.179 | 1.12
4 | CCOC(=O)C1=C[C@]2(CC)CCCN3CCc4c(n1c1ccccc41)[C@@H]32 | 0.593 | 0.554
5 | Nc1nc(=O)[nH]cc1F | 0.282 | 0.62
6 | CC1Cc2ccccc2N1NC(=O)c1ccc(Cl)c(S(N)(=O)=O)c1 (centres undefined) | 0.39 | 0.625
7 | O=C(CCCCCCC(=O)Nc1ccccc1)NO [Vorinostat (SAHA)] | 0.386 | 0.944
8 | Cc1ccc(C(=O)c2ccc(CC(=O)O)n2C)cc1 | 0.421 | 0.279
9 | CC(=O)[C@H]1CC[C@H]2[C@@H]3C[C@H](C)C4=CC(=O)CC[C@]4(C)[C@H]3[C@@H](O)C[C@]12C | 0.258 | 0.378
10 | CN1C2=CC(=O)/C(=N\NC(N)=O)C=C2CC1S(=O)(=O)O (centres undefined) [Carbazochrome sodium sulfonate] | 0.171 | 0.676
11 | O=C(O)C[C@H](O)C[C@H](O)/C=C/c1c(C2CC2)nc2ccccc2c1-c1ccc(F)cc1 [Pitavastatin calcium (Livalo)] | -0.0148 | 0.559
12 | CNC(=O)c1cc(Oc2ccc(NC(=O)Nc3ccc(Cl)c(C(F)(F)F)c3)c(F)c2)ccn1 [Regorafenib (BAY 73-4506)] | 0.0128 | 0.0729

Source: the supplement of paper PMC7695840
